Results: PubChem BioAssay AID1224921 (Broad Institute, 2016)
Out of some 1,400 compounds screened, about 350 (25%) were called active. Another 2% or so got no clear call; they are omitted. Not all results are given here. Entries with a potency or affinity are not part of this list. A number with no mark means an inactive call. No rule for the calls is given here.

Assay: C. difficile growth inhibition, confirmation, 4-point retest (AID 1224921);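 also: plate controls were DMSO wells for no effect and levofloxacin 16 µg/mL wells for full effect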
Details: Clostridioides difficile clinical isolate growth, OD600, 24 h, active compounds read low; at 30 µM unless noted

Which max activity does the source give for `Cc1noc(C)c1NC(=O)N[C@H]1CC[C@@H](CC(=O)Nc2ccc(-c3ccccc3)cc2)O[C@H]1CO` here?
The max activity was 12.6%.

Which max activity does the source give for `COc1ccc(NC(=O)Nc2ccc3c(c2)C(=O)N([C@@H](C)CO)C[C@@H](C)[C@H](CN(C)Cc2ccccc2)OCCCC[C@@H](C)O3)cc1` here?
Its max activity is 30.9%.

For `CCCC(=O)Nc1ccc2c(c1)C(=O)N(C)C[C@H](OC)[C@@H](C)CN(Cc1ccccc1)[C@H](C)CO2`, which max activity is on record?
The max activity was 15.3%.

For `O=C(C[C@@H]1C=C[C@@H](NC(=O)CC2CC2)[C@H](CO)O1)NCc1ccc(-c2ccccc2)cc1`, which max activity is on record?
The max activity was -9.84% [at 0.5 µM].

With `CO[C@H]1CN(C)C(=O)c2cc(NC(C)=O)ccc2OC[C@H](C)N(CCc2ccccc2)C[C@H]1C` as the molecule, how does the max activity read?
Its max activity is 19.8%.

For `CCCN1C[C@H](C)[C@H](OC)CN(C)C(=O)c2cc(NC(=O)c3cccc(F)c3)ccc2OC[C@@H]1C`, which max activity is on record?
The max activity was -11.7% [at 1.95 µM].

Which max activity does the source give for `C=CCOC(=O)[C@H]1[C@@H]2C(=O)O[C@@H](c3ccccc3)[C@@H](c3ccccc3)N2[C@@H](c2ccc(OCCOC(=O)[C@@H]3C[C@@H]4C(=O)N[C@@H](CC(C)C)C(=O)N4[C@@H]3c3cccc(OCCO)c3)cc2)[C@]12C(=O)Nc1ccccc12` here?
Its max activity is 24.6%.

With `COc1ccc(-c2ccc([C@H]3[C@@H](C#N)N(C(=O)C4CC4)[C@H]3CO)cc2)cc1` as the molecule, how does the max activity read?
The max activity was 32.9%.

Which max activity does the source give for `C[C@@H]1CN([C@H](C)CO)C(=O)Cc2cc(NC(=O)c3ccncc3)ccc2O[C@@H]1CN(C)Cc1ccc(-c2ccccc2)cc1` here?
Its max activity is 47.8% [at 35 µM].

For `CO[C@H]1CN(C)C(=O)c2ccc(NS(C)(=O)=O)cc2OC[C@@H](C)N(Cc2ccccn2)C[C@H]1C`, which max activity is on record?
Its max activity is -14.3% [at 8 µM].

Which max activity does the source give for `COCC(=O)Nc1ccc2c(c1)OC[C@@H](C)N(C(=O)c1ccccc1F)C[C@H](C)[C@H](OC)CN(C)C2=O` here?
Its max activity is 7.88%.

For `C[C@@H]1CN([C@H](C)CO)S(=O)(=O)c2ccc(C#CCN(C)C)cc2O[C@H]1CN(C)C(=O)c1ccccc1F`, which max activity is on record?
Its max activity is 18%.

For `CCCN1C[C@@H](C)[C@@H](OC)CN(C)C(=O)c2cc(NC(=O)c3cccc(F)c3)ccc2OC[C@@H]1C`, which max activity is on record?
Its max activity is -11.8%.

For `CCCN1C[C@H](C)[C@@H](OC)CN(C)C(=O)c2ccc(NC(=O)CC)cc2OC[C@H]1C`, which max activity is on record?
The max activity was 5.45% [at 1.95 µM].

With `COCC(=O)N1C[C@H](C)[C@@H](OC)CN(C)C(=O)c2cc(NC(=O)NC(C)C)ccc2OC[C@@H]1C` as the molecule, how does the max activity read?
Its max activity is 23.4%.

Which max activity does the source give for `C[C@H](CO)N1C[C@H](C)[C@H](CN(C)S(=O)(=O)c2cccc(F)c2)Oc2ncc(C#CCN(C)C)cc2C1=O` here?
Its max activity is 8.03%.

With `O=C(C[C@H]1C[C@@H]2c3cc(NC(=O)C4CCC4)ccc3O[C@@H]2[C@@H](CO)O1)NCc1ccc(Cl)cc1` as the molecule, how does the max activity read?
The max activity was -16.5% [at 0.5 µM].

For `C[C@H]1CN([C@@H](C)CO)C(=O)c2cccc(NS(C)(=O)=O)c2O[C@@H]1CN(C)Cc1ccccc1`, which max activity is on record?
The max activity was -11.4% [at 0.5 µM].

Which max activity does the source give for `C[C@@H]1CN([C@@H](C)CO)C(=O)Cc2cc(NC(=O)c3ccncc3)ccc2O[C@H]1CN(C)Cc1ccc(-c2ccccc2)cc1` here?
The max activity was 25.3% [at 8 µM].

With `C[C@@H]1CN([C@H](C)CO)C(=O)c2cccc(NC(=O)c3ccncc3)c2O[C@H]1CN(C)Cc1ccc(Cl)c(Cl)c1` as the molecule, how does the max activity read?
The max activity was 16.6%.

For `C[C@@H]1CN([C@@H](C)CO)C(=O)c2cccc(NC(=O)c3ccncc3)c2O[C@H]1CN(C)Cc1ccc(-c2ccccc2)cc1`, which max activity is on record?
The max activity was 13.2% [at 8 µM].

Which max activity does the source give for `Cc1cc(C(=O)Nc2cccc3c2O[C@H](CN(C)Cc2ccc(Oc4ccccc4)cc2)[C@@H](C)CN([C@H](C)CO)C3=O)n(C)n1` here?
Its max activity is 41%.

For `C[C@@H]1CN([C@H](C)CO)C(=O)c2cccc(NC(=O)c3ccncc3)c2O[C@H]1CN(C)Cc1ccc(-c2ccccc2)cc1`, which max activity is on record?
The max activity was 36.1% [at 8 µM].

With `CO[C@H]1CN(C)C(=O)c2cc(NC(=O)Nc3cccc(F)c3)ccc2OC[C@@H](C)N(C)C[C@@H]1C` as the molecule, how does the max activity read?
Its max activity is -17.5%.

For `CO[C@@H]1CN(C)C(=O)c2cc(NS(=O)(=O)c3ccccc3C)ccc2OC[C@@H](C)N(C)C[C@H]1C`, which max activity is on record?
Its max activity is -6.93% [at 1.95 µM].

For `CCC(=O)N[C@H]1CC[C@H](CC(=O)NCCN2CCCCC2)O[C@@H]1CO`, which max activity is on record?
Its max activity is 25.2%.

With `Cc1ccccc1-c1ccc2c(c1)O[C@H](CN(C)Cc1ccncc1)[C@H](C)CN([C@@H](C)CO)S2(=O)=O` as the molecule, how does the max activity read?
The max activity was 25.3%.

Which max activity does the source give for `O=C(C[C@@H]1CC[C@@H]2[C@H](COC[C@@H](O)CN2S(=O)(=O)c2ccccc2)O1)NCc1ccc(-c2ccccc2)cc1` here?
Its max activity is 25.5%.

Which max activity does the source give for `O=C(C[C@H]1CC[C@H]2[C@@H](COC[C@H](O)CN2S(=O)(=O)c2ccccc2)O1)NCc1ccc(-c2ccccc2)cc1` here?
Its max activity is 41.2%.

For `CC(C)CC#Cc1ccc2c(c1)O[C@@H](CN(C)Cc1cccnc1)[C@H](C)CN([C@H](C)CO)S2(=O)=O`, which max activity is on record?
The max activity was 41.5% [at 8 µM].

For `CC(C)CC#Cc1ccc2c(c1)O[C@H](CN(C)Cc1ccccc1F)[C@H](C)CN([C@@H](C)CO)S2(=O)=O`, which max activity is on record?
Its max activity is 23.7% [at 8 µM].

For `CO[C@@H]1CN(C)C(=O)c2ccc(NC(=O)c3ccccn3)cc2OC[C@@H](C)N(C(=O)C2CCC2)C[C@H]1C`, which max activity is on record?
Its max activity is -10.9% [at 23.5 µM].

For `CC(C)C(=O)Nc1ccc2c(c1)C(=O)N(C)[C@H]1CC[C@@H](CC(=O)NCc3ccccc3F)O[C@H]1CO2`, which max activity is on record?
Its max activity is -11.1% [at 1.95 µM].

Which max activity does the source give for `C[C@@H]1CN([C@@H](C)CO)S(=O)(=O)c2ccc(C#CC3CCCC3)cc2O[C@H]1CN(C)Cc1cccnc1` here?
The max activity was 15.4%.

Which max activity does the source give for `O=C(N[C@@H]1C=C[C@@H](CC(=O)N2CCc3ccccc3C2)O[C@@H]1CO)C1CC1` here?
The max activity was 15.1%.

Which max activity does the source give for `CC(C)CC#Cc1ccc2c(c1)O[C@H](CN(C)Cc1ccc3c(c1)OCO3)[C@H](C)CN([C@@H](C)CO)S2(=O)=O` here?
Its max activity is 27.5%.
